Compound in the assay: Nc1nc2c(ncn2[C@@H]2O[C@H](COP(=O)(O)OP(=O)(O)OP(=O)(O)O)[C@@H](O)[C@H]2O)c(=O)[nH]1 [guanosine triphosphate]
As to the kind of experiment: NP40-soluble protein abundance relative to vehicle (solubility fold change) (ratio); higher = more soluble protein in presence of GTP. The essentials:
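Crude Jurkat lysate, prepared by Dounce homogenisation, was exposed to eight concentrations from 0.1 to 10 mM for 10 min at room temperature and then 3 min at 37 °C. Solubilisation used 0.8% NP40 with benzonase for 60 min at 4 °C, followed by ultracentrifugation and TMT labelling of the supernatant for LC-MS/MS. After vsn normalisation of intensities, each value is the fold change against the detergent-processed vehicle within each replicate, across three independent experiments.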

± gives the standard deviation of the averaged measurements. Targets with the largest changes are over-represented here; the source holds about 5,400 in all.

These results are taken from the supplement of paper PMC6411743.

Chain of UniProt Q16864 (Q16864 whole entry): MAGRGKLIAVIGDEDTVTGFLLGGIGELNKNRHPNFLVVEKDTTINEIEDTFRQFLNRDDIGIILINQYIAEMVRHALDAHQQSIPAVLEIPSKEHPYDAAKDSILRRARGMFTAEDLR
Chain of UniProt Q6UB99 (Q6UB99 whole entry): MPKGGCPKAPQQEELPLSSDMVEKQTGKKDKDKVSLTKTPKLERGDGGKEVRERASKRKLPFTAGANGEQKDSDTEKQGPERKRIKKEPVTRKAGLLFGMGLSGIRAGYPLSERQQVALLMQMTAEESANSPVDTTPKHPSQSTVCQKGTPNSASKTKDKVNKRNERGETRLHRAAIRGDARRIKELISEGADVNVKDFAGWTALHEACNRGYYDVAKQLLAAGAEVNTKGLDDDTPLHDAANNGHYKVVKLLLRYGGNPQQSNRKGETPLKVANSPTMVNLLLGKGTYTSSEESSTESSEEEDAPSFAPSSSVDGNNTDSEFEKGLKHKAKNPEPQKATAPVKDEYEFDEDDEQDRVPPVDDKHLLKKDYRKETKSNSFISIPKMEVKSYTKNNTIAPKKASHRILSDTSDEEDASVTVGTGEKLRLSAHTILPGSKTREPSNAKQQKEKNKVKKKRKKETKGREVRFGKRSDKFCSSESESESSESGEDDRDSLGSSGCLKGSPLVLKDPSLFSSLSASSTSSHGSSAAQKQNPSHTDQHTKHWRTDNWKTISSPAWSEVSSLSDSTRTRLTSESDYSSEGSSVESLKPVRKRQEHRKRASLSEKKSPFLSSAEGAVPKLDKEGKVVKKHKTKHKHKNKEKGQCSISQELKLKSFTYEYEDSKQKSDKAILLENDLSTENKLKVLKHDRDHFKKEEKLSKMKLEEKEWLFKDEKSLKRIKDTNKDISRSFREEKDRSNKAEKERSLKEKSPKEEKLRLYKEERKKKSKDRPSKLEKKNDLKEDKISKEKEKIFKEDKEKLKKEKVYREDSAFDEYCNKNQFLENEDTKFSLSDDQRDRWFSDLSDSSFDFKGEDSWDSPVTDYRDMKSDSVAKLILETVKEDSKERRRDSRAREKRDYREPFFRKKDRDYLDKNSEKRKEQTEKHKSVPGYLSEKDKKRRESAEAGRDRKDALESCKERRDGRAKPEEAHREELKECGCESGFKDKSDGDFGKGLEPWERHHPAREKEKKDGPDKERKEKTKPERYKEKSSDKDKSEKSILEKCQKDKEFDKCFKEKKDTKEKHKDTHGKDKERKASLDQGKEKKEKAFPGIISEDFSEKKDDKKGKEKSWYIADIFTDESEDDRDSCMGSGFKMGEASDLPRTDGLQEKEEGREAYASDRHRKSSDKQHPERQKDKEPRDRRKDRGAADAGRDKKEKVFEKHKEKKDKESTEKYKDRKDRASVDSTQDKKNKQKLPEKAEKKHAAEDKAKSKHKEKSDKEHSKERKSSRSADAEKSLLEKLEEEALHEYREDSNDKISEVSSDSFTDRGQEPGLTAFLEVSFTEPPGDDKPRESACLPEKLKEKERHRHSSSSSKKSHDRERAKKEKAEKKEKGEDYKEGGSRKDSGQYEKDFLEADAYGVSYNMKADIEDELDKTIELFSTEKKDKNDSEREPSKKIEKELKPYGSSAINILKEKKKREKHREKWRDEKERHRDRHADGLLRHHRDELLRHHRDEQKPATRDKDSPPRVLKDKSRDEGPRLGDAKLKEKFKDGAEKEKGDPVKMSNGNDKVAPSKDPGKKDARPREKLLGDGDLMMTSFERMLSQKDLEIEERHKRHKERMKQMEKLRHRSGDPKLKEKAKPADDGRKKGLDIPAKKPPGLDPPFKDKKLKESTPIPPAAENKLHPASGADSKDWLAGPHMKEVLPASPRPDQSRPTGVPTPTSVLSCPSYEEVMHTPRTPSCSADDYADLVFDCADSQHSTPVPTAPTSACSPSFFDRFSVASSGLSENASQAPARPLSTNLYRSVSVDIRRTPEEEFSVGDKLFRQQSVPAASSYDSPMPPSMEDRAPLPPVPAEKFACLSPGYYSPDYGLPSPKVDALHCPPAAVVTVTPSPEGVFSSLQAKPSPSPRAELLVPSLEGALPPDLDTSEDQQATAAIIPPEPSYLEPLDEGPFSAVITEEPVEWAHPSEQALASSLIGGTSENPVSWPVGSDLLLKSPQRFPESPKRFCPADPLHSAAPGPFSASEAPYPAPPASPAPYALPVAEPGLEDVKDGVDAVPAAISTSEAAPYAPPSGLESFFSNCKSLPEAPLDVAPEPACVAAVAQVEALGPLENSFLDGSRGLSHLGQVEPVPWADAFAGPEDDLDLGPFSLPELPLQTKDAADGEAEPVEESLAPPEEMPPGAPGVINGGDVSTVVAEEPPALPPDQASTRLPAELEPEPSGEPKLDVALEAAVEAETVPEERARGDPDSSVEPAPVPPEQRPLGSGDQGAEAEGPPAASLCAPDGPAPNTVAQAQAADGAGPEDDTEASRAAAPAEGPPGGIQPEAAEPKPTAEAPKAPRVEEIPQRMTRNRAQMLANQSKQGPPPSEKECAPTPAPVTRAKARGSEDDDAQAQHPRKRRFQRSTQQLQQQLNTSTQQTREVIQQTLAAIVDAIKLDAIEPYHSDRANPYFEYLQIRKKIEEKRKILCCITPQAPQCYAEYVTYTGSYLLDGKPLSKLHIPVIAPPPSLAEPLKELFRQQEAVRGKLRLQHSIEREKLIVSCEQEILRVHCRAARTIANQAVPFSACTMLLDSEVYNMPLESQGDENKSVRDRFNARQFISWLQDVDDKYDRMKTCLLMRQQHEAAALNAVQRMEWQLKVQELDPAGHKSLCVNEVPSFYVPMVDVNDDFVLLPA
Chain of UniProt Q7Z2T5 (Q7Z2T5 whole entry): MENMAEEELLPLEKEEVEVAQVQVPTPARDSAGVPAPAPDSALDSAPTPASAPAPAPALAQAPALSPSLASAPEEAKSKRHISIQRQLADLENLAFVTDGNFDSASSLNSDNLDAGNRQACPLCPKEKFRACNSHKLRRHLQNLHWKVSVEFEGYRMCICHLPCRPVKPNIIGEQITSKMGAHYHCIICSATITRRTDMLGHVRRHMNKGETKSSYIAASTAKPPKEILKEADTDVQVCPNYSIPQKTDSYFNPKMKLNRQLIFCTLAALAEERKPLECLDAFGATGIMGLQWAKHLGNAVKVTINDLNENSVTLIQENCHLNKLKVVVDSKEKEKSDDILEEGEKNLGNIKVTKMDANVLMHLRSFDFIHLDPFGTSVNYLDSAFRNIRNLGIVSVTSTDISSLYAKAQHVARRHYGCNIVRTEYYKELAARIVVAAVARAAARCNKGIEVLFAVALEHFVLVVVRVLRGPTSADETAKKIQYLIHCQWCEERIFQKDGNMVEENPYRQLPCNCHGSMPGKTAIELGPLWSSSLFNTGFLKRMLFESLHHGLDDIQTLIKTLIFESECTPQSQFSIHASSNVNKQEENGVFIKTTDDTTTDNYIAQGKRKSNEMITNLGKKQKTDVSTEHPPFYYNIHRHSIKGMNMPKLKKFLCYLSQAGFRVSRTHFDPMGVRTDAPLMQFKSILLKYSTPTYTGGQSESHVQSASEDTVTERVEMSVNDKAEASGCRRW
Chain of UniProt P60891 (P60891 whole entry): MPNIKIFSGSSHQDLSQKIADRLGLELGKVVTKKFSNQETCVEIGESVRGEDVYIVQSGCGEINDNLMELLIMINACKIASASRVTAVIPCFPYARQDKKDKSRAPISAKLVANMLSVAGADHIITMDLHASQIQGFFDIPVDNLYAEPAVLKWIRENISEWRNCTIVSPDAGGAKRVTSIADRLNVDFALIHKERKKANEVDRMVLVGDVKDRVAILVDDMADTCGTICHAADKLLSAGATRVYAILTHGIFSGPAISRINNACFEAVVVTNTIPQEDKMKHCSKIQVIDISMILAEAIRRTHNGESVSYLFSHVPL
Chain of UniProt Q8IZ83 (Q8IZ83 whole entry): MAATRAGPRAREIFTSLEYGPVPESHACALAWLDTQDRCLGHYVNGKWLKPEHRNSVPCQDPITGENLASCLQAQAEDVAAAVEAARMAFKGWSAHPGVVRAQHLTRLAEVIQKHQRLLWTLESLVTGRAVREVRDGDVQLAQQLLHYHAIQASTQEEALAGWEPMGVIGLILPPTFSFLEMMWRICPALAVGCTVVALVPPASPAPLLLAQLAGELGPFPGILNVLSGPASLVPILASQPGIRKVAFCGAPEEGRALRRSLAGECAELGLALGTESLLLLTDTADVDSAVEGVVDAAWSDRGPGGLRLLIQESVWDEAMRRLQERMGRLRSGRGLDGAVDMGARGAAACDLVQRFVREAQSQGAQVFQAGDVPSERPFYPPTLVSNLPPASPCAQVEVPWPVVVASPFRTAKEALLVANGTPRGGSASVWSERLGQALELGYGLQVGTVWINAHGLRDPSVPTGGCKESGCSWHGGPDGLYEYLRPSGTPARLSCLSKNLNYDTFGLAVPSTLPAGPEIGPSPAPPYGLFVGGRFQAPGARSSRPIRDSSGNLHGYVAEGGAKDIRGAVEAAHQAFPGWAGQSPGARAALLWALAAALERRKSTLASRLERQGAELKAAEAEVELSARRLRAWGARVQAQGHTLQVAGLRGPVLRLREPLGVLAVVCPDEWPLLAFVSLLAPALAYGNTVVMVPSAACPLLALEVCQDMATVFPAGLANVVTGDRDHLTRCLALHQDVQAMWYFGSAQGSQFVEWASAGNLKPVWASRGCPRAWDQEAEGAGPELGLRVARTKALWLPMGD
Chain of UniProt Q86SZ2 (Q86SZ2 whole entry): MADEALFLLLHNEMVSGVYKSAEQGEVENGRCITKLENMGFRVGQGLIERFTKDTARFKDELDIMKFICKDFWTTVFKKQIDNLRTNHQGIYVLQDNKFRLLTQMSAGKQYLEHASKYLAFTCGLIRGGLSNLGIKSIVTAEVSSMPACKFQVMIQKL
Chain of UniProt Q86WR0 (Q86WR0 whole entry): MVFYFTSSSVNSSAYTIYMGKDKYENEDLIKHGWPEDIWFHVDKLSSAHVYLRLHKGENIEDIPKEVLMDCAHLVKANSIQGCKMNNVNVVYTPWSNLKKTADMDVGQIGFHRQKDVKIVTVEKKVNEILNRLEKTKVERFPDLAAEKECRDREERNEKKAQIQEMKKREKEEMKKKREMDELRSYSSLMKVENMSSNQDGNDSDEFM

“UniProt Q86U86|Q86U86-8|Q86U86-2|Q86U86-4|Q86U86-5|Q86U86-7|Q86U86-9”: the NP40-soluble protein abundance is, setting by setting: (concentration: 0.1mM) 1.07 ± 0.048; (concentration: 0.5mM) 1.14 ± 0.078; (concentration: 1mM) 1.21 ± 0.092; (concentration: 2mM) 1.38 ± 0.11; (concentration: 4mM) 1.53 ± 0.12; (concentration: 6mM) 1.61 ± 0.16. Moreover, the NP40-soluble protein abundance reads like this: (concentration: 8mM) 1.72 ± 0.16; (concentration: 10mM) 1.78 ± 0.18.
Regarding UniProt Q7Z2T5, the NP40-soluble protein abundance reads like this: (concentration: 0.1mM) 1.05 ± 0.05; (concentration: 0.5mM) 1.09 ± 0.014; (concentration: 1mM) 1.08 ± 0.035; (concentration: 2mM) 1.21 ± 0.059; (concentration: 4mM) 1.32 ± 0.072; (concentration: 6mM) 1.42 ± 0.08. Also, the NP40-soluble protein abundance runs as follows: (concentration: 8mM) 1.44 ± 0.059; (concentration: 10mM) 1.57 ± 0.024.
SNW1 (UniProt Q13573): the NP40-soluble protein abundance (concentration: 0.1mM) was 0.96 ± 0.049; the NP40-soluble protein abundance (concentration: 0.5mM) was 0.94 ± 0.064; the NP40-soluble protein abundance (concentration: 1mM) was found to be 0.97 ± 0.028; the NP40-soluble protein abundance (concentration: 2mM) came to 0.94 ± 0.071; the NP40-soluble protein abundance (concentration: 4mM) is 0.942 ± 0.063; the NP40-soluble protein abundance (concentration: 6mM) amounted to 0.959 ± 0.041. The NP40-soluble protein abundance reads like this: (concentration: 8mM) 1.01 ± 0.046; (concentration: 10mM) 1.03 ± 0.051.
Consider “UniProt Q13428|Q13428-3|Q13428-4|Q13428-7”, for which the NP40-soluble protein abundance (concentration: 0.1mM) came to 0.975 ± 0.096; the NP40-soluble protein abundance (concentration: 0.5mM) worked out at 1.01 ± 0.085; the NP40-soluble protein abundance (concentration: 1mM) came to 1.09 ± 0.12; the NP40-soluble protein abundance (concentration: 2mM) is 1.09 ± 0.15; the NP40-soluble protein abundance (concentration: 4mM) amounted to 1.11 ± 0.16; the NP40-soluble protein abundance (concentration: 6mM) was found to be 1.13 ± 0.14. The NP40-soluble protein abundance (concentration: 8mM) is 1.17 ± 0.17 and the NP40-soluble protein abundance (concentration: 10mM) is 1.23 ± 0.23.
In the case of UniProt P60891, the NP40-soluble protein abundance came to 1.03 ± 0.072 (concentration: 0.1mM); 1.15 ± 0.18 (concentration: 0.5mM); 1.18 ± 0.22 (concentration: 1mM); 1.26 ± 0.25 (concentration: 2mM); 1.29 ± 0.23 (concentration: 4mM); 1.3 ± 0.28 (concentration: 6mM). Besides, the NP40-soluble protein abundance is, setting by setting: (concentration: 8mM) 1.28 ± 0.27; (concentration: 10mM) 1.26 ± 0.23.
Regarding UniProt Q16864|Q16864-2, the NP40-soluble protein abundance by setting is: (concentration: 0.1mM) 0.906 ± 0.02; (concentration: 0.5mM) 0.931 ± 0.05; (concentration: 1mM) 1.032 ± 0.01; (concentration: 2mM) 1.04 ± 0.067; (concentration: 4mM) 0.999 ± 0.061; (concentration: 6mM) 1.02 ± 0.034. Moreover, the NP40-soluble protein abundance by setting is: (concentration: 8mM) 0.992 ± 0.073; (concentration: 10mM) 1.02 ± 0.027.
In the case of UniProt Q5K651|C9JKF1, the NP40-soluble protein abundance worked out at 1.04 ± 0.017 (concentration: 0.1mM); 1.07 ± 0.021 (concentration: 0.5mM); 0.998 ± 0.025 (concentration: 1mM); 1.01 ± 0.062 (concentration: 2mM); 0.968 ± 0.083 (concentration: 4mM); 0.959 ± 0.047 (concentration: 6mM). Besides, the NP40-soluble protein abundance (concentration: 8mM) turned out to be 0.985 ± 0.045 and the NP40-soluble protein abundance (concentration: 10mM) was found to be 0.949 ± 0.088.
On to ALDH16A1 (UniProt Q8IZ83), for which the NP40-soluble protein abundance runs as follows: (concentration: 0.1mM) 1.11 ± 0.033; (concentration: 0.5mM) 1.1 ± 0.076; (concentration: 1mM) 1.13 ± 0.13; (concentration: 2mM) 1.15 ± 0.12; (concentration: 4mM) 1.16 ± 0.17; (concentration: 6mM) 1.15 ± 0.15. Further, the NP40-soluble protein abundance is, setting by setting: (concentration: 8mM) 1.16 ± 0.16; (concentration: 10mM) 1.11 ± 0.15.
With “UniProt Q04656|Q04656-2|Q04656-3|Q04656-5”, the NP40-soluble protein abundance stood at 1.01 ± 0.13 (concentration: 0.1mM); 1.01 ± 0.059 (concentration: 0.5mM); 0.971 ± 0.096 (concentration: 1mM); 1.01 ± 0.079 (concentration: 2mM); 0.951 ± 0.052 (concentration: 4mM); 1.02 ± 0.015 (concentration: 6mM). Moreover, the NP40-soluble protein abundance by setting is: (concentration: 8mM) 0.972 ± 0.11; (concentration: 10mM) 0.924 ± 0.087.
As to ANKRD11 (UniProt Q6UB99), the NP40-soluble protein abundance is, setting by setting: (concentration: 0.1mM) 1.01 ± 0.024; (concentration: 0.5mM) 1.01 ± 0.092; (concentration: 1mM) 1.1 ± 0.027; (concentration: 2mM) 1.1 ± 0.06; (concentration: 4mM) 1.1 ± 0.041; (concentration: 6mM) 1.08 ± 0.042. For the same target, the NP40-soluble protein abundance is, setting by setting: (concentration: 8mM) 1.18 ± 0.073; (concentration: 10mM) 1.17 ± 0.073.
As to TRAPPC6B (UniProt Q86SZ2), the NP40-soluble protein abundance by setting is: (concentration: 0.1mM) 1.06 ± 0.015; (concentration: 0.5mM) 0.988 ± 0.077; (concentration: 1mM) 0.954 ± 0.058; (concentration: 2mM) 0.997 ± 0.092; (concentration: 4mM) 0.999 ± 0.049; (concentration: 6mM) 0.963 ± 0.088. For the same target, the NP40-soluble protein abundance runs as follows: (concentration: 8mM) 0.885 ± 0.017; (concentration: 10mM) 0.958 ± 0.065.
As to UniProt Q13303-2, the NP40-soluble protein abundance (concentration: 0.1mM) came to 1.05 ± 0.045; the NP40-soluble protein abundance (concentration: 0.5mM) turned out to be 1.06 ± 0.11; the NP40-soluble protein abundance (concentration: 1mM) came to 0.954 ± 0.086; the NP40-soluble protein abundance (concentration: 2mM) stood at 1 ± 0.14; the NP40-soluble protein abundance (concentration: 4mM) worked out at 0.984 ± 0.11; the NP40-soluble protein abundance (concentration: 6mM) is 0.973 ± 0.14. Moreover, the NP40-soluble protein abundance reads like this: (concentration: 8mM) 0.898 ± 0.024; (concentration: 10mM) 0.904 ± 0.043.
For the target CCDC25 (UniProt Q86WR0), the NP40-soluble protein abundance (concentration: 0.1mM) was 0.954 ± 0.079; the NP40-soluble protein abundance (concentration: 0.5mM) stood at 0.939 ± 0.057; the NP40-soluble protein abundance (concentration: 1mM) is 0.892 ± 0.051; the NP40-soluble protein abundance (concentration: 2mM) was found to be 0.842 ± 0.071; the NP40-soluble protein abundance (concentration: 4mM) was 0.855 ± 0.1; the NP40-soluble protein abundance (concentration: 6mM) worked out at 0.842 ± 0.084. Moreover, the NP40-soluble protein abundance reads like this: (concentration: 8mM) 0.876 ± 0.059; (concentration: 10mM) 0.863 ± 0.068.
Take UniProt Q16643|Q16643-2|Q16643-3: the NP40-soluble protein abundance runs as follows: (concentration: 0.1mM) 0.894 ± 0.061; (concentration: 0.5mM) 0.888 ± 0.11; (concentration: 1mM) 0.903 ± 0.11; (concentration: 2mM) 0.905 ± 0.11; (concentration: 4mM) 1.08 ± 0.1; (concentration: 6mM) 1.24 ± 0.11. Also, the NP40-soluble protein abundance runs as follows: (concentration: 8mM) 1.52 ± 0.15; (concentration: 10mM) 1.81 ± 0.12.
For the target UniProt Q5SRE5|Q5SRE5-2, the NP40-soluble protein abundance turned out to be 1.17 ± 0.11 (concentration: 0.1mM); 1.13 ± 0.051 (concentration: 0.5mM); 1.03 ± 0.13 (concentration: 1mM); 1.01 ± 0.13 (concentration: 2mM); 1.13 ± 0.024 (concentration: 4mM); 1.11 ± 0.088 (concentration: 6mM). The NP40-soluble protein abundance came to 1.03 ± 0.029 (concentration: 8mM) and 1.08 ± 0.046 (concentration: 10mM).
